# In the supplement of paper PMC6992640:
# Counter-ions that a name gives are not always drawn. ± gives the standard deviation of the averaged measurements.
# Experiments:
# Assay in all cases: cell viability (% of vehicle); higher = less cytotoxic
# Details in all cases: 10 µM; 72 h
# HCI01 = tested on: HCI01 (cells of a triple-negative basal-like breast cancer xenograft)
# HCI03 = tested on: HCI03 (cells of an ER-positive luminal breast cancer xenograft)
# HCI09 = tested on: HCI09 (cells of a triple-negative luminal androgen receptor type breast cancer xenograft)
# HCI11 = tested on: HCI11 (cells of an ER-positive luminal breast cancer xenograft)
# HCI13 = tested on: HCI13 (cells of an ER-positive luminal breast cancer xenograft)
# HCI16 = tested on: HCI16 (cells of a triple-negative basal-like breast cancer xenograft)
# UCD52 = tested on: UCD52 (cells of a triple-negative basal-like breast cancer xenograft)
# WHIM2 = tested on: WHIM2 (cells of a triple-negative basal-like breast cancer xenograft)
# WHIM30 = tested on: WHIM30 (cells of a triple-negative basal-like breast cancer xenograft)
# 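Note: PDX cells carrying CMV promoter-driven luciferase, viability read as total photon flux per second by IVIS imaging following D-luciferin, vehicle control 0.1% DMSO.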
Compound,cell viability (HCI01),cell viability (HCI03),cell viability (HCI09),cell viability (HCI11),cell viability (HCI13),cell viability (HCI16),cell viability (UCD52),cell viability (WHIM2),cell viability (WHIM30)
CC(C)(C)NCC(O)COc1nsnc1N1CCOCC1.O=C(O)C=CC(=O)O (stereo not given) [Timolol Maleate],115.9 ± 0.17,116,106 ± 5.1,107,89.5 ± 12,120,96.4 ± 1.9,93.1 ± 15,112 ± 6.8
OC(Cn1cncn1)(Cn1cncn1)c1ccc(F)cc1F [Fluconazole hydrate],116 ± 7.6,109,99.4 ± 25,89.7,138 ± 7.4,101,93.5 ± 5.6,99.1 ± 9.9,127 ± 21
COC1C(OC(N)=O)C(O)C(Oc2ccc3c(O)c(NC(=O)c4ccc([O-])c(CC=C(C)C)c4)c(=O)oc3c2C)OC1(C)C.[Na+] (stereo not given) [Novobiocin Sodium],126 ± 61,153,93.1 ± 5.1,75.6,140 ± 2.5,130,120 ± 16,130 ± 5.4,116 ± 15
O=c1cc[nH]c(=S)[nH]1 [2-Thiouracil],107 ± 6.1,139,94.4 ± 19,103,82.4 ± 8.2,112,91.8 ± 2.9,117 ± 34,178 ± 5.9
COc1cc(C(=O)NC2CCCNC2)cc(OC)c1OC (stereo not given) [Troxipide],98.8 ± 1,110,107 ± 28,96.3,57.8 ± 3.5,106,96.8 ± 7.8,103 ± 15,137 ± 11
O=C1C(CCC(O)c2ccc(F)cc2)C(c2ccc(O)cc2)N1c1ccc(F)cc1 (stereo not given) [Ezetimibe],109 ± 6.1,102,86.6 ± 20,92.5,121 ± 3.4,97.3,81.4 ± 3.2,96 ± 5.4,100 ± 5.3
CC1=C2N=C(C=C3N=C(C(C)=C4[N-]C(C)(C5N=C1C(C)(CCC(=O)NCC(C)OP(=O)([O-])OC1C(CO)OC(n6cnc7cc(C)c(C)cc76)C1O)C5CC(N)=O)C(C)(CC(N)=O)C4CCC(N)=O)C(C)(CC(N)=O)C3CCC(N)=O)C(C)(C)C2CCC(N)=O.[CH3-].[Co+3] (stereo not given) [Methylcobalamin],81.6 ± 13,132,112 ± 14,91.1,112 ± 2.5,106,112 ± 9.1,91.3 ± 23,106.57 ± 0.028
COc1cc(Nc2nc3ccccc3nc2NS(=O)(=O)c2ccc(NC(=O)c3ccc(C)c(OC)c3)cc2)cc(OC)c1,86.4 ± 4.2,102,49.675 ± 0.011,86.9,66.9 ± 17,94.9,84.5 ± 8.2,54.3 ± 12,88.5 ± 24
CS(=O)(=O)c1ccc(C2=C(c3ccccc3)C(=O)OC2)cc1 [Rofecoxib],127 ± 8.3,119,84.3 ± 18,99.7,141 ± 20,96.7,78.7 ± 10,99 ± 6.9,84.6 ± 5.8
COc1ccnc(C[S+]([O-])c2nc3cc(OC(F)F)ccc3[nH]2)c1OC (stereo not given) [Pantoprazole],123 ± 15,133,102 ± 2.6,103,97.1 ± 2.1,108,130 ± 5.1,100 ± 7.9,130 ± 7.3
C1N2CN3CN1CN(C2)C3 [Methenamine],89.3 ± 14,127,101 ± 14,90.8,177 ± 29,104,90.2 ± 4.5,91.8 ± 2.4,142 ± 4.7
COc1cc(Nc2ncc3c(n2)-c2ccc(Cl)cc2C(c2c(F)cccc2OC)=NC3)ccc1C(=O)O [MLN8237 (Alisertib)],80 ± 15,118,106 ± 32,100,94.9 ± 14,87.9,64.6 ± 12,80.1 ± 8.5,156 ± 12
Cc1ccc(C(=O)c2cc(O)c(O)c([N+](=O)[O-])c2)cc1 [Tolcapone],70.6 ± 40,52.5,14.6 ± 1.4,57.5,64.16 ± 0.48,84.2,71.6 ± 18,117 ± 26,120 ± 7.5
Cn1c(=O)cc(N2CCCC(N)C2)n(Cc2ccccc2C#N)c1=O (stereo not given) [Alogliptin (SYR-322)],118 ± 5.8,112,89.5 ± 8.9,112,115 ± 26,113,108.86 ± 0.059,114 ± 9.2,117 ± 6.7
COc1cc(CNC(=O)CCCCC=CC(C)C)ccc1O [Capsaicin],105 ± 8.6,120,75.8 ± 1.6,90.6,101 ± 17,82.4,78.3 ± 5.6,90.1 ± 21,108 ± 12
O=C([O-])CCCc1ccccc1.[Na+] [Sodium Phenylbutyrate],122 ± 6.5,135,101 ± 19,117,124 ± 8.9,127,103 ± 16,103.7 ± 0.73,162 ± 27
CCCCCCCCCCCCCCCCCCCCCCO [Docosanol (Abreua)],82.8 ± 2.5,93.4,82.5 ± 8,95.6,97.3 ± 27,84.5,76.5 ± 11,81.8 ± 19,102 ± 3
CN(C)CCCC1(c2ccc(F)cc2)OCc2cc(C#N)ccc21.O=C(O)C(=O)O (stereo not given) [Escitalopram Oxalate],99.8 ± 9.9,114,97.3 ± 12,86.2,93.6 ± 18,128,90.9 ± 5.2,87.5 ± 5.9,157 ± 21
COc1ccc(C(=O)c2ccccc2)c(O)c1 [Oxybenzone],120 ± 26,141,111 ± 15,109,103 ± 8.8,128,117 ± 11,125 ± 6.8,137 ± 22
"S=C(NCc1ccc2c(c1)OCO2)N1CCN(c2ncnc3c2oc2ccccc23)CC1 [Amuvatinib (MP-470, HPK 56)]",107 ± 48,120,40 ± 18,81.7,82 ± 9.2,84.3,73 ± 1.1,149 ± 3.3,75.2 ± 9.7

Compound,cell viability (HCI01),cell viability (HCI03),cell viability (HCI09),cell viability (HCI11),cell viability (HCI13),cell viability (HCI16),cell viability (UCD52),cell viability (WHIM2),cell viability (WHIM30)
CON=C(C(=O)NC1C(=O)N2C(C(=O)O)=C(CSC(=O)c3ccco3)CSC12)c1csc(N)n1.Cl (stereo not given) [Ceftiofur HCl],90.2 ± 12,132,95.9 ± 8.5,100,56.9 ± 2.3,103,103 ± 12,104 ± 10,111 ± 14
Cc1cc(=O)[nH]c(=S)[nH]1 [Methylthiouracil],97.2 ± 29,119,94.7 ± 16,93.8,119 ± 2.5,115,92.7 ± 7.9,80.6 ± 8.1,139 ± 5.5
CS(=O)(=O)Nc1ccc([N+](=O)[O-])cc1Oc1ccccc1 [Nimesulide],146 ± 23,117,80.56 ± 0.45,104,109 ± 4.1,144,81.5 ± 15,107 ± 13,92.5 ± 2.9
O=C(O)CSCC(=O)NC1CCSC1=O (stereo not given) [Erdosteine],105 ± 12,125,108 ± 27,108,87.3 ± 5.8,134,94.1 ± 8.3,119 ± 33,177 ± 44
C=CCNC(N)=S [Allylthiourea],96.4 ± 7.7,118,94.1 ± 19,97.4,64.8 ± 14,107,129 ± 35,108 ± 35,130 ± 8
CC(C)(Oc1ccc(CCNC(=O)c2ccc(Cl)cc2)cc1)C(=O)O [Bezafibrate],108.4 ± 0.24,101,95.5 ± 17,104,97.3 ± 2.6,123,101 ± 8.8,112 ± 14,113 ± 6.7
NCC1OC(OC2C(CO)OC(OC3C(O)C(N)CC(N)C3OC3OC(CO)C(O)C(O)C3N)C2O)C(N)C(O)C1O.O=S(=O)(O)O (stereo not given) [Paromomycin Sulfate],125 ± 32,133,88.3 ± 10,95,86.8 ± 14,129,91.82 ± 0.62,131 ± 48,111 ± 8
COc1ccccc1OCC(O)COC(N)=O (stereo not given) [Methyocarbamol],148 ± 10,132,144 ± 44,108,109 ± 3.5,111,104 ± 8.4,104 ± 27,134 ± 2.3
CCC1(O)CC2CN(CCc3c([nH]c4ccccc34)C(C(=O)OC)(c3cc4c(cc3OC)N(C)C3C(O)(C(=O)OC)C(OC(C)=O)C5(CC)C=CCN6CCC43C65)C2)C1 (stereo not given) [vinblastine],123 ± 3.3,91.1,45.7 ± 42,96.2,37.6 ± 3.4,164,68 ± 10,80.7 ± 22,124 ± 17
COc1ccc2cccc(CCNC(C)=O)c2c1 [Agomelatine],92.5 ± 10,139,99.7 ± 4.7,92.4,89.4 ± 2.2,105,86.1 ± 12,89.9 ± 20,136 ± 11
Nc1nc(=O)c2c(CCc3ccc(C(=O)NC(CCC(=O)O)C(=O)O)cc3)c[nH]c2[nH]1.O.[Na+] (stereo not given) [Pemetrexed disodium hemipenta hydrate],97.24 ± 0.52,95.8,93.8 ± 24,91.3,90 ± 7.8,69.3,95.4 ± 1.8,90.47 ± 0.25,119 ± 36
Cl.N#Cc1ccc2[nH]cc(CCCCN3CCN(c4ccc5oc(C(N)=O)cc5c4)CC3)c2c1 [Vilazodone Hydrochloride],135 ± 3.5,103,104 ± 18,122,113 ± 6.7,166,111 ± 3.3,109 ± 20,112 ± 17
Cl.Cl.Clc1ccc(Nc2nnc(Cc3ccncc3)c3ccccc23)cc1 [Vatalanib (PTK787) 2HCl],136 ± 53,104,54.7 ± 2.1,92.3,45.8 ± 8.3,76.5,55.4 ± 5,46 ± 19,93.2 ± 2.6
OC(CCCN1CCCCC1)(c1ccccc1)c1ccccc1 [Diphenidol HCl],117 ± 19,139,107 ± 12,82.5,88.1 ± 2.6,118,101 ± 25,108 ± 9.6,113 ± 11
CCCN1CCCCC1C(=O)Nc1c(C)cccc1C.Cl (stereo not given) [Ropivacaine HCl],98.4 ± 14,128,96 ± 5.6,86,96.2 ± 3.2,121,90.97 ± 0.57,92.8 ± 8.5,97.5 ± 4.7
CN(C)CC(c1ccc(O)cc1)C1(O)CCCCC1 (stereo not given) [Desvenlafaxine],84 ± 2.4,118,92.5 ± 18,80.5,90.1 ± 13,126,92.2 ± 9.2,79.9 ± 7.9,124 ± 7.7
Nc1nc(N)nc(-c2cc(Cl)ccc2Cl)n1 [Irsogladine],92.7 ± 5.9,113,91.9 ± 16,89.7,102 ± 18,108,107 ± 4.4,114 ± 4.4,76.4 ± 4.1
CC(=O)OC1CC2CCC3C(CCC4(C)C3CC([N+]3(C)CCCCC3)C4OC(C)=O)C2(C)CC1N1CCCCC1.[Br-] (stereo not given) [Vecuronium Bromide],84.7 ± 11,146,90.5 ± 0.71,105,110 ± 14,93.9,87.7 ± 8.1,80.9 ± 7.3,155 ± 3.4
CC(O)C1C(=O)N2C(C(=O)O)=C(SC3CNC(C(=O)N(C)C)C3)C(C)C12.O.O.O (stereo not given) [Meropenem trihydrate],104 ± 8.7,81.8,127 ± 32,92.4,95 ± 0.96,96.2,89.6 ± 5.1,99.4 ± 7.5,78.309 ± 0.071
CNCC(O)C(O)C(O)C(O)CO (stereo not given) [Meglumine],80.2 ± 19,93.4,97.6 ± 1.5,74.4,142 ± 11,110,78.3 ± 1.6,85.9 ± 25,133 ± 5.2
